Publication PMC7862700, “An all-to-all approach to the identification of sequence-specific readers for epigenetic DNA modifications on cytosine”

How the values were obtained:
Test in all cases: DAPPL (digital affinity profiling via proximity ligation, sequencing); 10 mM Tris-HCl pH 7.5, 50 mM NaCl, 1 mM DTT, 4% glycerol, room temperature, 30 min; GST-TFs on glutathione beads, 16-mer random dsDNA library, 0.1% formaldehyde crosslink after washing; high values mean tight binding
Conditions in all cases: protein: recombinant; tags: N-terminal GST; dsDNA, one strand shown
ERF = biological target: T1, ERF (Homo sapiens, UniProt P50548 1-548)
T1 sequence: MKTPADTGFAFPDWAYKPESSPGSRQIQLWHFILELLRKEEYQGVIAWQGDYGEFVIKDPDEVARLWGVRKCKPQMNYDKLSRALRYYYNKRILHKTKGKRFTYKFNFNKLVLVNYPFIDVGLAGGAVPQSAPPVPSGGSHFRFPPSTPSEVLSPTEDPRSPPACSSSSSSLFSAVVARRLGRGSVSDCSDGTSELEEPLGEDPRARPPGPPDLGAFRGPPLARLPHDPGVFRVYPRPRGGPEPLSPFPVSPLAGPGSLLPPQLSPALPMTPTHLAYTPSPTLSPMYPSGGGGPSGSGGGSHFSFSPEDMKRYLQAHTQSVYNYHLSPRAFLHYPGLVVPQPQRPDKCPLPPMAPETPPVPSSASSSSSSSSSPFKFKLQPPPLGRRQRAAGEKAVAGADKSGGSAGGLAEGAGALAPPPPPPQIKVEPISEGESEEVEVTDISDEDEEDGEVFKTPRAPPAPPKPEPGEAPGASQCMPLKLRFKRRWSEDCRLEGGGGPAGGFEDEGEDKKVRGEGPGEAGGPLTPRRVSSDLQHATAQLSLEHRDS
Method in brief: (§1)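 Binding signal is defined as a hexamer's read frequency for one factor over its frequency for the tag-only sample. To obtain reads, GST-fused human transcription factors were expressed in yeast, captured on glutathione beads, barcoded with DNA and pooled with that sample. Pools met 200 nmole of a 16-mer random double-stranded DNA library in Tris/NaCl/DTT/glycerol buffer for 30 min at room temperature before washing, 0.1% formaldehyde crosslinking, proximity ligation (BsaI/T4 ligase, 1 h, 37 °C), PCR and Illumina NextSeq500 sequencing.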

ETV3L = biological target: T2, ETV3L (Homo sapiens, UniProt Q6ZN32 1-361)
T2 sequence: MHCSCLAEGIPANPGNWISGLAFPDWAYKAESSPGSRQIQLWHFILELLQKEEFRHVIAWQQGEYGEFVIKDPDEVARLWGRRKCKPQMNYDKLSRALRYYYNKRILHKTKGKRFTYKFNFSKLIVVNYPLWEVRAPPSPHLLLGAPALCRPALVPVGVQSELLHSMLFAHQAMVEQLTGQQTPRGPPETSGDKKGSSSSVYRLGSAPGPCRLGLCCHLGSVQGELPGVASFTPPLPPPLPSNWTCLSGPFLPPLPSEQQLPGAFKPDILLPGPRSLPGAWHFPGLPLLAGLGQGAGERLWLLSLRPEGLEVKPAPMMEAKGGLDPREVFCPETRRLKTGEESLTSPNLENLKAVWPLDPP
Method in brief: as §1

ETS2 = biological target: T3, ETS2 (Homo sapiens, UniProt P15036 1-469)
T3 sequence: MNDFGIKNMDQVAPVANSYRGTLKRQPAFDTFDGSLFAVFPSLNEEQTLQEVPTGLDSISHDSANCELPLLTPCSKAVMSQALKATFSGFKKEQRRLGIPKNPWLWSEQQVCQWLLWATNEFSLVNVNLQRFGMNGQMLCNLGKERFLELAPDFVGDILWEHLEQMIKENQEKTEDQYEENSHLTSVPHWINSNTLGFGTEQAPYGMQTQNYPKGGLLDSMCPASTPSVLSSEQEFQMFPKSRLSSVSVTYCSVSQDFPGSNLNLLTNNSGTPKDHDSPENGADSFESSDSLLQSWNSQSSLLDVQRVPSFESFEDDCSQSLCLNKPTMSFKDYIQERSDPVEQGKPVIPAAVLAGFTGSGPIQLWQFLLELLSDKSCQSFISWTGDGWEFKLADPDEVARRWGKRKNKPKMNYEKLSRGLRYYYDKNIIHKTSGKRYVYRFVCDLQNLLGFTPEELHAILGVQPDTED
Method in brief: as §1

SPDEF = biological target: T4, SPDEF (Homo sapiens, UniProt O95238 1-335)
T4 sequence: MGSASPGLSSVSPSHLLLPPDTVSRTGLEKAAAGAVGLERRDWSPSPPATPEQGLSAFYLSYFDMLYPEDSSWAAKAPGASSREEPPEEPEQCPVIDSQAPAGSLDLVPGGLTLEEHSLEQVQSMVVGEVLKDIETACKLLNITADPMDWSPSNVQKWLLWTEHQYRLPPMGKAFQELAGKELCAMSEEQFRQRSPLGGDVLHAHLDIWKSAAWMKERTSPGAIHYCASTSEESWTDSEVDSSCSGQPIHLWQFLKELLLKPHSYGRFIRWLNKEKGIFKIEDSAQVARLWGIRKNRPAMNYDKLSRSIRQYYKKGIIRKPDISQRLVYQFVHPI
Method in brief: as §1

ETV7 = biological target: T5, ETV7 (Homo sapiens, UniProt Q9Y603 1-341)
T5 sequence: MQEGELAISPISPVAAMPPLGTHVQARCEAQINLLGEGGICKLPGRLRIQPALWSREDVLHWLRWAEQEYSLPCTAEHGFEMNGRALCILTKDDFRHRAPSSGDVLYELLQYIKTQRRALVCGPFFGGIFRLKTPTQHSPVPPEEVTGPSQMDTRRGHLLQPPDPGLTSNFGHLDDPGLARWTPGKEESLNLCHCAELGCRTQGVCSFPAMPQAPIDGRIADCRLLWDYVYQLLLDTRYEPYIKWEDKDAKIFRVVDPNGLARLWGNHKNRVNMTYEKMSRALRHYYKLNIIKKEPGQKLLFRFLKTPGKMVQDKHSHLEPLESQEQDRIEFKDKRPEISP
Method in brief: as §1

ELF5 = biological target: T6, ELF5 (Homo sapiens, UniProt Q9UKW6-2 1-255)
T6 sequence: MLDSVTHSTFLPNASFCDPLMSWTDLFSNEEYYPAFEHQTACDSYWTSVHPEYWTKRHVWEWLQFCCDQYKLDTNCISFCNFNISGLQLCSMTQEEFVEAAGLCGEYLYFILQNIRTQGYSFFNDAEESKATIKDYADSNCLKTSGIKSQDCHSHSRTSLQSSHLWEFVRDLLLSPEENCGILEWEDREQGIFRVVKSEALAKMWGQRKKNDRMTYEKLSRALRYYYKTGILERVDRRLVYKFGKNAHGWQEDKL
Method in brief: as §1

ETV3 = biological target: T7, ETV3 (Homo sapiens, UniProt P41162-2 1-143)
T7 sequence: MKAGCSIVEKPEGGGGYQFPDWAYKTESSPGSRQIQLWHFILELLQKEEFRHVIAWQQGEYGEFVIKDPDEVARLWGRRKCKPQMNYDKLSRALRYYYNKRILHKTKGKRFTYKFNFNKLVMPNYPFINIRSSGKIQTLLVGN
Method in brief: as §1

ETV6 = ETV6 (Homo sapiens, UniProt P41212 1-452)
Method in brief: as §1

Sequence of ETV6 (P41212 whole entry): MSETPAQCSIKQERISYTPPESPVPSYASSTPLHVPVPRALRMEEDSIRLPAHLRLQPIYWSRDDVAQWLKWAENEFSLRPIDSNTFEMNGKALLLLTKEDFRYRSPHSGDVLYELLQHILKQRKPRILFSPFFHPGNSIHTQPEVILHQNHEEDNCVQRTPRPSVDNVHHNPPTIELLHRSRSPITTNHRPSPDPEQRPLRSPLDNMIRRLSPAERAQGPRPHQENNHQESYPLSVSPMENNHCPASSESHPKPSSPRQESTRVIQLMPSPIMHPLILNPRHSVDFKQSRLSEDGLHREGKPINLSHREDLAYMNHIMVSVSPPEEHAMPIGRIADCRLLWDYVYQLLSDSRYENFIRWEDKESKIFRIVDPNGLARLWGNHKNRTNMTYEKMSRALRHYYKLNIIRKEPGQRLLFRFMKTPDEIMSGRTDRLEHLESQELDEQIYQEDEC

| Sequence | binding signal (ERF) | binding signal (ETV3L) | binding signal (ETS2) | binding signal (SPDEF) | binding signal (ETV7) | binding signal (ELF5) | binding signal (ETV3) | binding signal (ETV6) |
| --- | --- | --- | --- | --- | --- | --- | --- | --- |
| TGGCAA | 1.21 fold enrichment (6-mer frequency, TF over GST control) | 1.23 fold enrichment (6-mer frequency, TF over GST control) | 1.14 fold enrichment (6-mer frequency, TF over GST control) | 1 fold enrichment (6-mer frequency, TF over GST control) | 1.16 fold enrichment (6-mer frequency, TF over GST control) | 1.16 fold enrichment (6-mer frequency, TF over GST control) | 1.12 fold enrichment (6-mer frequency, TF over GST control) | 1.28 fold enrichment (6-mer frequency, TF over GST control) |
| TGACCT | 1.66 fold enrichment (6-mer frequency, TF over GST control) | 1.83 fold enrichment (6-mer frequency, TF over GST control) | 1.72 fold enrichment (6-mer frequency, TF over GST control) | 1.74 fold enrichment (6-mer frequency, TF over GST control) | 1.75 fold enrichment (6-mer frequency, TF over GST control) | 1.73 fold enrichment (6-mer frequency, TF over GST control) | 1.59 fold enrichment (6-mer frequency, TF over GST control) | 1.66 fold enrichment (6-mer frequency, TF over GST control) |
| CTAAAC | 1.17 fold enrichment (6-mer frequency, TF over GST control) | 1.18 fold enrichment (6-mer frequency, TF over GST control) | 1.19 fold enrichment (6-mer frequency, TF over GST control) | 1.22 fold enrichment (6-mer frequency, TF over GST control) | 1.2 fold enrichment (6-mer frequency, TF over GST control) | 1.19 fold enrichment (6-mer frequency, TF over GST control) | 1.25 fold enrichment (6-mer frequency, TF over GST control) | 1.17 fold enrichment (6-mer frequency, TF over GST control) |
| TAGGCT | 1.37 fold enrichment (6-mer frequency, TF over GST control) | 1.16 fold enrichment (6-mer frequency, TF over GST control) | 1.29 fold enrichment (6-mer frequency, TF over GST control) | 1.24 fold enrichment (6-mer frequency, TF over GST control) | 1.35 fold enrichment (6-mer frequency, TF over GST control) | 1.09 fold enrichment (6-mer frequency, TF over GST control) | 1.14 fold enrichment (6-mer frequency, TF over GST control) | 1.24 fold enrichment (6-mer frequency, TF over GST control) |
| TCCACG | 1.03 fold enrichment (6-mer frequency, TF over GST control) | 1.18 fold enrichment (6-mer frequency, TF over GST control) | 1.09 fold enrichment (6-mer frequency, TF over GST control) | 1.1 fold enrichment (6-mer frequency, TF over GST control) | 1.06 fold enrichment (6-mer frequency, TF over GST control) | 1.04 fold enrichment (6-mer frequency, TF over GST control) | 1.01 fold enrichment (6-mer frequency, TF over GST control) | 1.06 fold enrichment (6-mer frequency, TF over GST control) |
| AAACTT | 1.36 fold enrichment (6-mer frequency, TF over GST control) | 1.24 fold enrichment (6-mer frequency, TF over GST control) | 1.32 fold enrichment (6-mer frequency, TF over GST control) | 1.1 fold enrichment (6-mer frequency, TF over GST control) | 1.22 fold enrichment (6-mer frequency, TF over GST control) | 1.43 fold enrichment (6-mer frequency, TF over GST control) | 1.34 fold enrichment (6-mer frequency, TF over GST control) | 1.29 fold enrichment (6-mer frequency, TF over GST control) |
| CCGACA | 1.22 fold enrichment (6-mer frequency, TF over GST control) | 1.24 fold enrichment (6-mer frequency, TF over GST control) | 1.26 fold enrichment (6-mer frequency, TF over GST control) | 1.27 fold enrichment (6-mer frequency, TF over GST control) | 1.13 fold enrichment (6-mer frequency, TF over GST control) | 1.25 fold enrichment (6-mer frequency, TF over GST control) | 1.24 fold enrichment (6-mer frequency, TF over GST control) | 1.23 fold enrichment (6-mer frequency, TF over GST control) |
| GGACAT | 1.12 fold enrichment (6-mer frequency, TF over GST control) | 1.13 fold enrichment (6-mer frequency, TF over GST control) | 1.18 fold enrichment (6-mer frequency, TF over GST control) | 1.43 fold enrichment (6-mer frequency, TF over GST control) | 1.23 fold enrichment (6-mer frequency, TF over GST control) | 1.24 fold enrichment (6-mer frequency, TF over GST control) | 1.23 fold enrichment (6-mer frequency, TF over GST control) | 1.18 fold enrichment (6-mer frequency, TF over GST control) |
